TRHR enhancer – allosteric enhancers of human TRH receptor. P34981. TRHR cells, fluo-8 calcium fluorescence, EC20 TRH enhancement. enhancement, % at 2 µM. 360,000 compounds, 0.66% hits. AID 493056; in the data active = enhancement above about 30%; also: 0% is about no effect
Target sequence (P34981 whole entry, looked up): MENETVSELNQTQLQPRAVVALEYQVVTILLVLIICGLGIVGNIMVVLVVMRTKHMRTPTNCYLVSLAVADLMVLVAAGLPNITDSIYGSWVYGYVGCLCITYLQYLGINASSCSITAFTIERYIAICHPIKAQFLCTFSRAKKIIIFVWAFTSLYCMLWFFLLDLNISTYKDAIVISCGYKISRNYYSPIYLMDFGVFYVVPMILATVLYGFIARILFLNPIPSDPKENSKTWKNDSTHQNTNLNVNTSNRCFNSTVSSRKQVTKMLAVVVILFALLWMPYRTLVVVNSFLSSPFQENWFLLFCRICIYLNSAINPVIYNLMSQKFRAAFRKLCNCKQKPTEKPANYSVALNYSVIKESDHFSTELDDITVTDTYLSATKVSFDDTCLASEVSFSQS
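TRHR-expressing cells loaded with fluo-8 calcium dye were read kinetically (ex 480/em 530) during compound addition, then stimulated with an EC20 of TRH (10 nM final). Enhancement of the Gq-mediated intracellular calcium response was scored.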
TRHR ag – agonists of human TRH receptor. P34981. TRHR cells, calcium flux fluo-8, FDSS agonist mode. activation, % at 2 µM. 360,000 compounds, 0.18% hits. AID 493084; also: 0% is about no effect
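Read-out: compound-evoked intracellular calcium rise in TRHR cells, fluo-8 dye, kinetic FDSS fluorescence at 1 s/cycle following a 10-cycle baseline. Cells cultured overnight before dye loading (30 min–1.5 h, RT).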
D1 antagonist – human D1 dopamine receptor antagonism | HEK293 TREx D1 cells, calcium flux, dopamine EC80; active compounds read low | 360,000 compounds, 3.2% hits | activity change, negative = inhibition, % at 10 µM | P21728; in the data active = activity change below about -30%; also: % is scaled to controls: 0 for no effect and ±100 for the full control effect
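Tetracycline-induced HEK293 T-REx cells with force-coupled D1 receptor were loaded with a no-wash calcium dye. Compound was added after a 10 s baseline and read kinetically for 180 s; EC80 dopamine was then added and calcium flux followed another 180 s.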
D1 ag – activates the human D1 dopamine receptor; AID 504660; 360,000 compounds, 1% hits; P21728; HEK293 T-REx D1 cells, calcium flux, agonist mode; activation, % at 2 µM; also: 0% is about no effect
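Tetracycline-induced HEK293 TREx D1 cells, force-coupled to calcium signalling, were dye-loaded with a no-wash calcium kit. Compound was pin-added after a 10 s baseline. Fluorescence was read kinetically at 1 cycle/s for 180 s, with calcium rises flagged as agonism.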
D1 potentiator – potentiators of human D1 dopamine receptor; potentiation, % at 10 µM; AID 504651; HEK293 TREx D1 cells, calcium flux, dopamine EC20 potentiation; P21728; 360,000 compounds, 0.036% hits; in the data active = potentiation above about 30%; also: 0% is about no effect
Active calls of the source: *; . = not tested or not shown. Only some compounds are listed: those with a hit (about 4.7% of all), similar ones and a draw of the others. Rule as the data show it, unless noted: active = activation above about 30%; inactive = the rest.

SMILES | TRHR enhancer | TRHR ag | D1 antagonist | D1 ag | D1 potentiator
CC(C)CN1C(=O)NC2(CCCc3ccccc32)C1=O (stereo not drawn) | -0.8 | -1.0 | -80.0* | 0.5 | 11.2
C(=C\c1nccc2c1[nH]c1ccccc12)/c1ccccc1 | 20.2 | -0.3 | -36.9* | 0.1 | 7.3
O=C(NC1=NCCS1)c1cccc(S(=O)(=O)N2CCCCC2)c1 | 21.4 | 0.2 | -34.1* | -0.7 | -2.2
CCN(CC)C(=S)SCC(=O)Nc1ncc2c(n1)CCCC2=O | -2.8 | -0.7 | -33.2* | -0.3 | 0.1
Cc1cccc(NC(=O)c2c(NC(=O)C(F)(F)F)sc3c2CCCCC3)c1 | 9.6 | 1.4 | -37.4* | 33.5* | -2.5
O=C(NC1CCCC1)c1ccc(CS(=O)(=O)c2ccc(Br)cc2)o1 | -2.8 | -0.4 | -30.2* | 0.7 | -3.5
O=c1c2cccnc2n(Cc2ccc(Cl)cc2)c(=O)n1Cc1ccc(F)cc1 | 1.1 | -0.3 | -15.8 | -0.6 | -6.3
CCOc1cc(C(=O)Nc2ccc(S(=O)(=O)Nc3cc(C)on3)cc2)cc(OCC)c1OCC | 4.2 | 0.4 | 31.8 | 1.9 | -2.4
COC(=O)c1ccc2c(=O)n(CCCCCC(=O)N3CCN(c4ccccc4)CC3)c(=O)[nH]c2c1 | -3.8 | -0.3 | -36.0* | 5.9 | -6.3
C/C(CCc1ccco1)=N\NC(=O)CNc1c(Br)cc(Br)cc1Br | 26.4 | 0.9 | -44.0* | 3.6 | -2.3
COc1ccc(CCN(C)CC(O)COC(c2ccc(F)cc2)c2ccc(F)cc2)cc1OC (stereo not drawn) | 2.6 | 2.3 | -26.6 | 32.8* | -18.9
O=C(C1CC1)N1CCc2cc(S(=O)(=O)N(CCO)Cc3ccccc3)ccc21 | -4.9 | -0.2 | -39.5* | 11.4 | -4.8
O=C(c1ccc(Cl)cc1)N1CCN(S(=O)(=O)/C=C/c2ccccc2)CC1 | 3.4 | 0.0 | -2.6 | 2.9 | -3.1
Cc1ccc(NC(=O)Nc2cc(S(C)(=O)=O)ccc2Cl)cc1 | -3.0 | -0.6 | -38.2* | 2.6 | -3.2
COc1ccc(-c2cnnn2-c2ccc(NC(=O)c3ccc(S(=O)(=O)N4CCCCC4)cc3)cc2)cc1OC | -6.1 | 0.9 | -34.1* | 5.9 | -7.8
Cc1ccc(-n2c(C)nn(-c3ncc(C(F)(F)F)cc3Cl)c2=O)cc1 | -3.2 | -0.1 | -46.9* | 0.1 | -5.3
O=C(Cc1cccs1)N1CCN=C1SCc1ccccc1Cl | -3.0 | 0.9 | -23.8 | 8.1 | -2.6
CN(Cc1ccccc1)C(C(=O)NC1CCCCC1)c1ccc(Cl)cc1 (stereo not drawn) | 6.5 | -0.8 | 21.0 | 1.4 | 0.7
O=C(C[n+]1cc(-c2ccc(Cl)c(Cl)c2)n2c1CCC2)N1c2ccccc2Sc2ccccc21 | -6.6 | -1.4 | -38.9* | 0.8 | -6.8
Cc1nn(-c2ccccc2)c2c1N(CCCC(=O)NCc1ccc(OC(C)C)cc1)C(=O)CS2 | 0.2 | -0.3 | -14.2 | -1.1 | -3.1
COc1ccc(NC(=O)C2CCCN2S(=O)(=O)c2ccc3c(c2)CCCC(=O)N3)cc1Cl (stereo not drawn) | 11.4 | -0.1 | -6.5 | 0.8 | 3.0
O=S(=O)(Nc1cccc2ccccc12)c1ccccc1 | 0.4 | 1.3 | -21.4 | 0.8 | 12.2
CCCCOc1ccc(CSc2nc(C)[nH]c2[N+](=O)[O-])cc1[N+](=O)[O-] | 1.3 | 0.1 | -31.0* | 11.9 | -7.1
CCn1c(=O)cc(OCC(=O)NCc2ccc(F)cc2Cl)c2ccccc21 | -3.6 | 0.5 | 12.2 | 2.3 | -3.4
COc1cc(O)c(C(=O)/C=C/c2ccccc2)c(OC)c1 | -4.9 | -0.3 | -55.6* | 1.6 | -3.0
SMILES | TRHR enhancer | TRHR ag | D1 antagonist | D1 ag | D1 potentiator
CSc1ccc(CCNC(=O)CCCn2c(=O)c3cccn3c3ccccc32)cc1 | -1.4 | -0.1 | -1.4 | 6.4 | -4.7
Fc1ccc(C2=CC(c3ccc(Br)o3)n3ncnc3N2)cc1 (stereo not drawn) | -1.5 | 3.6 | -21.6 | 7.4 | 2.2
CC(=O)N1c2ccc(S(=O)(=O)N(C)CC(=O)N(Cc3ccccc3)C(C)C)cc2CC1C (stereo not drawn) | 24.7 | -0.6 | -7.4 | 1.6 | -5.2
CCOC(=O)C1CCCN(C(=O)C2CCN(S(=O)(=O)c3cnc[nH]3)CC2)C1 (stereo not drawn) | 13.4 | 0.4 | -41.0* | 3.1 | -0.9
CN(C)c1ccc(/C=C/c2ccc3ccccc3n2)cc1 | 15.9 | 38.2* | -5.3 | 138.7* | 1.9
Cc1cccn2c(=O)c(C=Nc3ccc(Cl)cc3)c(NCCO)nc12 | 7.0 | -0.4 | 2.1 | 1.0 | -1.6
COc1ccc(Cl)cc1NC(=O)c1cc(S(=O)(=O)N2CCc3ccccc32)cn1C | 1.5 | -0.2 | 8.9 | -0.4 | -2.2
CC(C)(C)N=C1NN=C(c2ccc(Cl)cc2)CS1 | 6.2 | -0.2 | -40.4* | -0.1 | -11.3
CCOC(=O)c1ccc(NCc2ccc3c(c2)OCO3)cc1 | 1.2 | -0.5 | -27.1 | 5.6 | -3.1
Cc1ccc(C)c(NC(=O)CSc2nncn3c2cc2sccc23)c1 | -5.3 | -0.4 | -7.4 | 3.5 | -1.8
COc1ccc(NC(=O)CSc2nc(O)c(Cc3ccccc3)c(=O)[nH]2)cc1 | 31.7* | -0.1 | 21.5 | -0.7 | -3.0
Cn1cccc1/C=N\NC(=O)C1COc2ccc(C(C)(C)C)cc2O1 (stereo not drawn) | -10.9 | 1.2 | -16.2 | 0.4 | 0.3
COc1ccc(CCNC(=O)c2cc(S(=O)(=O)N(C)c3ccccc3)ccc2Cl)cc1 | -9.5 | 0.7 | -56.1* | 12.0 | -3.6
COc1ccc(Nc2cc(C(=O)NCCCN(C)Cc3ccccc3)c3ccccc3n2)cc1 | 3.8 | 3.5 | -45.9* | 43.4* | -3.9
Cc1ccc(S(=O)(=O)Cc2ccc(C(=O)NC3CCCC3)o2)cc1 | -0.7 | -0.4 | -6.8 | 1.1 | -0.3
CCCOc1ccc(CNC(=O)c2cc3ccccn3n2)cc1 | -1.3 | -0.9 | -15.6 | 0.1 | 2.0
Cc1ccc(NC(=O)C2CCCN(c3ncnc4onc(C)c34)C2)cc1Cl (stereo not drawn) | 13.8 | -1.8 | -9.5 | 17.3 | -6.2
O=C(COC(=O)c1cc(Cl)ccc1O)c1ccc2c(c1)OCO2 | 38.4* | -0.2 | -16.0 | 3.5 | -4.2
Cc1cc2nc(-c3ccc(SCc4ccc(C#N)cc4)nc3)[nH]c2cc1C | -0.7 | 0.5 | -42.9* | -0.9 | -10.8
CCn1c(C(=O)NCc2ccc(C)cc2)cc2sc(Cl)cc21 | -2.8 | 0.4 | 2.2 | 3.5 | -0.7
COc1ccc(N2CCN(c3ncnc4c3nnn4Cc3ccccc3Cl)CC2)cc1 | 5.5 | -0.4 | -41.8* | 8.3 | -12.0
Cc1cccc(-c2nnn3c2nc(NCc2ccccc2)c2ccccc23)c1 | -4.9 | 0.1 | 6.0 | 2.4 | -1.6
Cn1c(=O)oc2cc(S(=O)(=O)NC3CCCc4ccccc43)ccc21 (stereo not drawn) | 1.4 | 0.5 | -35.9* | 20.4 | .
O=[N+]([O-])c1ccc(N/N=C/c2ccc(O)c(O)c2O)c(S(=O)(=O)N2CCOCC2)c1 | 3.6 | 0.5 | -0.7 | 6.2 | 10.2
COc1cccc(/C=N/NC(=O)CNC(=O)c2cccnc2)c1O | 1.9 | 0.3 | -19.8 | 1.0 | -7.4
Cc1ccc(C(NC(=O)c2cccc(S(=O)(=O)N3CCN(C)CC3)c2)c2ccccc2)cc1 (stereo not drawn) | 1.5 | 1.0 | -66.5* | 5.3 | -1.4
